# Test results: PubChem BioAssay (Tox21)
# Results filed as inconclusive are left out. Entries that show only a call come without a potency. The source made the active and inactive calls. Unless noted, calls follow the shape of the dose curve; as a rule, active = well fitted curve in the direction sought with a large enough effect in the repeat runs; inconclusive = weak or mixed curves; inactive = no such curve, though single readings can be large; an effect the other way counts as inactive or inconclusive.
# Assays:
# [1] = qHTS assay to identify aromatase inhibitors - cell viability counter screen (AID 743084);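 also: cells stimulated with testosterone during compound exposure; nearly all actives have a fitted effect of over 55% in size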
# [2] = qHTS assay to identify small molecule that activate the aryl hydrocarbon receptor (AhR) signaling pathway - cell viability counter screen (AID 743086);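 also: HepG2 liver cells carrying the AhR DRE luciferase reporter; series mostly up to about 70 µM; nearly all actives have a fitted effect of over 45% in size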
# Method in brief: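 HepG2-AhR-luc (HG2L7.5c1) cells, 4000/well, treated 24 h at 37 C with compound; viability measured as CellTiter-Fluor fluorescence after 30 min in the same wells as the luciferase read.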
# [3] = qHTS assay to identify small molecule antagonists of the peroxisome proliferator-activated receptor gamma (PPARg) signaling pathway - cell viability counter screen (AID 743194); also: nearly all actives have a fitted effect of over 55% in size; also: potency is read from the fitted curve at half-maximal effect
# Method in brief: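 Cytotoxicity counter screen in PPARg-bla HEK293H cells, same wells as reporter assay. Compounds plus 50 nM rosiglitazone (final) for 17 h at 37 C, then viability read by CellTiter-Glo luminescence.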
# [4] = qHTS assay for small molecule agonists of the antioxidant response element (ARE) signaling pathway (AID 743202; active = well fitted activation curve with a large enough effect in the signal ratio in the repeat runs, not every such curve was filed as active; the % refers to the signal ratio; also: potency is read from the fitted curve at half-maximal effect)
# Method in brief: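 HepG2 ARE-bla cells; 16 h treatment at 37 C; FRET-based beta-lactamase fluorescence read after 2 h substrate incubation at room temperature.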
# [5] = qHTS assay for small molecule agonists of the antioxidant response element (ARE) signaling pathway - cell viability counter screen (AID 743203; calls by dose curve; also: nearly all actives have a fitted effect of over 55% in size)
# Method in brief: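 Cytotoxicity was tested in parallel with the ARE reporter screen. ARE-bla HepG2 cells were exposed to compounds for 16 hrs, and viability was taken from CellTiter-Glo luminescence.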
# [6] = qHTS assay for small molecule activators of the heat shock response signaling pathway - cell viability counter screen (AID 743209); also: nearly all actives have a fitted effect of over 50% in size
# Method in brief: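 Cytotoxicity counter screen run in parallel with the HSE beta-lactamase reporter, using the same wells. HeLa HSE-bla cells received compound for 5 h at 37 C; ATP-based CellTiter-Glo luminescence was measured after 30 min at room temperature.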
# [7] = qHTS assay to identify small molecule antagonists of the farnesoid-X-receptor (FXR) signaling pathway - cell viability counter screen (AID 743221; active = well fitted cell-killing curve with a large enough effect in the repeat runs, not every such curve was filed as active; also: nearly all actives have a fitted effect of over 50% in size; also: potency is read from the fitted curve at half-maximal effect)
# Method in brief: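 Quantitative HTS of the Tox21 10K library run in parallel with the beta-lactamase reporter read. HEK 293T cells carrying a UAS-driven bla reporter got compound and 50 uM CDCA (final) for 16 h; ATP-based luminescence followed.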
# [8] = target: Vitamin D3 receptor (Homo sapiens) (UniProt P11473); experiment: qHTS assay to identify small molecule agonists of the vitamin D receptor (VDR) signaling pathway (AID 743222; calls by dose curve)
# Chain of Vitamin D3 receptor (Homo sapiens) (P11473 whole entry, looked up): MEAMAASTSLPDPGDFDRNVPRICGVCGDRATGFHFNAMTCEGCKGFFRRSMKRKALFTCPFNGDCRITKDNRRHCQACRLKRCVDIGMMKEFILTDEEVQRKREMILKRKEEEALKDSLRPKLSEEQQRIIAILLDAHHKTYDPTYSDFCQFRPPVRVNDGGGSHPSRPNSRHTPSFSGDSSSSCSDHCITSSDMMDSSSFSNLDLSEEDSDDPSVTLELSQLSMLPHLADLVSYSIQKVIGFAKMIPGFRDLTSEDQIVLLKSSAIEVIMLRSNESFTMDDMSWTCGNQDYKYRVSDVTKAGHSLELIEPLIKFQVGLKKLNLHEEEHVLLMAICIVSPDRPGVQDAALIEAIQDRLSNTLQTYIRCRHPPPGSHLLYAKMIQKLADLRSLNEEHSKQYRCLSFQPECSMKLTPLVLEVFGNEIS
# Method in brief: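 Cells carrying a VDR-driven beta-lactamase reporter are seeded at 2,000 per well and rested 4 h. Compounds in DMSO are added for 16 h at 37C, and FRET substrate fluorescence is measured after 2 h at room temperature.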
# [9] = target: Vitamin D3 receptor (Homo sapiens) (UniProt P11473); experiment: qHTS assay to identify small molecule antagonists of the vitamin D receptor (VDR) signaling pathway (AID 743223; active = well fitted inhibition curve with a large enough effect in the signal ratio in the repeat runs, not every such curve was filed as active; the % refers to the signal ratio)
# Method in brief: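 Fluorescence from LiveBLAzer B/G FRET substrate, read after 2 h at room temperature, reflects beta-lactamase reporter activity in VDR-bla cells treated 16 h at 37C with compounds and agonist 1alpha,25-dihydroxyvitamin D3 (3 nM final).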
# [10] = qHTS assay to identify small molecule agonists of the peroxisome proliferator-activated receptor delta (PPARd) signaling pathway - cell viability counter screen (AID 743211); also: nearly all actives have a fitted effect of over 55% in size; also: potency is read from the fitted curve at half-maximal effect
# Method in brief: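 Viability of GeneBLAzer PPARd UAS-bla HEK293H cells was assessed after 17 h compound incubation at 37C, using CellTiter-Glo reagent added after the reporter read and luminescence recorded 30 min later.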
# [11] = qHTS assay to identify small molecule agonists of the farnesoid-X-receptor (FXR) signaling pathway - cell viability counter screen (AID 743218); also: nearly all actives have a fitted effect of over 45% in size; also: potency is read from the fitted curve at half-maximal effect
# Method in brief: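 Cells were seeded, left 5 h at 37 C and 5% CO2, then dosed with compound in DMSO for 16 h. After the beta-lactamase FRET read, CellTiter-Glo was added and luminescence measured 30 min later.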
# [12] = qHTS assay for small molecule activators of the heat shock response signaling pathway (AID 743210; active = well fitted activation curve with a large enough effect in the signal ratio in the repeat runs, with a control signal flat, not every such curve was filed as active; the % refers to the signal ratio;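 also: HeLa cells with beta-lactamase reporter driven by heat shock elements; series mostly up to about 63 µM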)
# Method in brief: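 Following overnight attachment, HSE-bla HeLa cells received test compounds for 5 h at 37 C; beta-lactamase activity was then detected via FRET substrate fluorescence.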
# [13] = qHTS assay to identify small molecule antagonists of the peroxisome proliferator-activated receptor delta (PPARd) signaling pathway - cell viability counter screen (AID 743213); also: nearly all actives have a fitted effect of over 50% in size; also: potency is read from the fitted curve at half-maximal effect
# Method in brief: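 PPARd-bla HEK293H cells were treated with compounds plus agonist L165041 (300 nM final) for 17 h at 37 C. Viability was then read in the same wells by CellTiter-Glo luminescence after 30 min at room temperature.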
# [14] = target: Bile acid receptor (Homo sapiens) (UniProt Q96RI1); experiment: qHTS assay to identify small molecule agonists of the farnesoid-X-receptor (FXR) signaling pathway (AID 743220; active = well fitted activation curve with a large enough effect in the signal ratio in the repeat runs, not every such curve was filed as active; the % refers to the signal ratio)
# Chain of Bile acid receptor (Homo sapiens) (Q96RI1 whole entry, looked up): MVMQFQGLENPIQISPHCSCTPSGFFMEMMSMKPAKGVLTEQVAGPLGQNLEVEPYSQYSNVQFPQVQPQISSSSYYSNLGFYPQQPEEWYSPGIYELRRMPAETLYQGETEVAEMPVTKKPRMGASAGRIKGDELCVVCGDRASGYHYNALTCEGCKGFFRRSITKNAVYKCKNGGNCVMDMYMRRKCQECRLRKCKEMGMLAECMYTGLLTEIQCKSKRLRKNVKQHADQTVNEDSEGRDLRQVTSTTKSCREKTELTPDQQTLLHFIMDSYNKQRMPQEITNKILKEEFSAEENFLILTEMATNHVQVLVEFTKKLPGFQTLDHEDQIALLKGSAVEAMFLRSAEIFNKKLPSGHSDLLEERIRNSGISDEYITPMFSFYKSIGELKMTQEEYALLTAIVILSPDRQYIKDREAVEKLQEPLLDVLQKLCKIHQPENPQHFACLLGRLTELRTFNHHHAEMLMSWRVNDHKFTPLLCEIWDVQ
# Method in brief: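 FXR-UAS-bla HEK 293T cells carrying a UAS-driven beta-lactamase reporter were plated for 5 h at 37C/5% CO2, then exposed to DMSO-dissolved Tox21 10K compounds for 16 h at 37C. A LiveBLAzer B/G FRET substrate was loaded for 2 h at room temperature before fluorescence reading.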
# [15] = target: Aryl hydrocarbon receptor (Homo sapiens) (UniProt P35869); experiment: qHTS assay to identify small molecule that activate the aryl hydrocarbon receptor (AhR) signaling pathway (AID 743085); also: nearly all actives have a fitted effect of over 15% in size; also: potency is read from the fitted curve at half-maximal effect;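 as to activation: HG2L7.5c1 human HepG2 liver cells with stably integrated DRE-driven firefly reporter; series mostly up to about 70 µM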
# Chain of Aryl hydrocarbon receptor (Homo sapiens) (P35869 whole entry, looked up): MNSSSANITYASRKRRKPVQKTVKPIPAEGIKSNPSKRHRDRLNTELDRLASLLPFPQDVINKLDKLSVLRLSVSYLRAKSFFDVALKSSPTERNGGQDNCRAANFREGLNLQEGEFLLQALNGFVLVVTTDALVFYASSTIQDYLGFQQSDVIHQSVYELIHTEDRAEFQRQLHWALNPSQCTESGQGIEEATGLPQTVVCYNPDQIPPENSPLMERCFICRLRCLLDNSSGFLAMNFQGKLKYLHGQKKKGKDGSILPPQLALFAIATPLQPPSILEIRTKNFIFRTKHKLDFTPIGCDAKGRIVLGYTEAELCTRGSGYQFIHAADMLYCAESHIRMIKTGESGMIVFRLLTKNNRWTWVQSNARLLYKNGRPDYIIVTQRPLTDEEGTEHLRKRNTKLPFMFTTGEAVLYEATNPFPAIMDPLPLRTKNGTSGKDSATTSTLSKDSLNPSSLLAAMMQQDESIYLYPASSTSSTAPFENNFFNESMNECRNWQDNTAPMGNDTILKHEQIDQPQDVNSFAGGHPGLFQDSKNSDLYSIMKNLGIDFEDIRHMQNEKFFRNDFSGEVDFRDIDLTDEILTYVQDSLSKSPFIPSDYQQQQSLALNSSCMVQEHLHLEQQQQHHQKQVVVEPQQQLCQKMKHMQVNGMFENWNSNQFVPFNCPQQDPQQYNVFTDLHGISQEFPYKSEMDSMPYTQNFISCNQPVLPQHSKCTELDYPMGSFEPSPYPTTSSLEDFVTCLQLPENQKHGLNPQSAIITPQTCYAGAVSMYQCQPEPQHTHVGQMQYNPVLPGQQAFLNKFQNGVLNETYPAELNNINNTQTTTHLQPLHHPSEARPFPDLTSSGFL
# Method in brief: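 Steps: seed HepG2-AhR-luc cells; allow 5 h at 37C; pin-transfer test compound or vehicle; incubate 24 h at 37C; add viability dye (30 min, 37C) and read fluorescence; add luciferase substrate (30 min, RT) and read luminescence.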
# [16] = target: Peroxisome proliferator-activated receptor delta (Homo sapiens) (UniProt Q03181); experiment: qHTS assay to identify small molecule agonists of the peroxisome proliferator-activated receptor delta (PPARd) signaling pathway (AID 743212; calls by dose curve; also: potency is read from the fitted curve at half-maximal effect)
# Chain of Peroxisome proliferator-activated receptor delta (Homo sapiens) (Q03181 whole entry, looked up): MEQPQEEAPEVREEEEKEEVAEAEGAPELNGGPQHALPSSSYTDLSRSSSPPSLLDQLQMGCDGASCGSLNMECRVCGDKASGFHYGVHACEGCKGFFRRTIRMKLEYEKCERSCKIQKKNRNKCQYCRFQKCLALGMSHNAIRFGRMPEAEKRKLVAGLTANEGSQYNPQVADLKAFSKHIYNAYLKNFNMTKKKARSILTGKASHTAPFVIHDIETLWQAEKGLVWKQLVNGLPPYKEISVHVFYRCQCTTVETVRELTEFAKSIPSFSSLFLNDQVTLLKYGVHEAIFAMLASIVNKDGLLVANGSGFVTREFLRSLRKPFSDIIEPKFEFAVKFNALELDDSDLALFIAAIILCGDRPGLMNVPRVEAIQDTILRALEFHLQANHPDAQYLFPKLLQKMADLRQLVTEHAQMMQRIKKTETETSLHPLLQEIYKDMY
# Method in brief: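 Tox21 library screened in GeneBLAzer PPARd UAS-bla HEK293H cells. After compound treatment at 37 C, a FRET-based beta-lactamase substrate was applied for 2 h and fluorescence recorded.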
# [17] = target: Peroxisome proliferator-activated receptor delta (Homo sapiens) (UniProt Q03181); experiment: qHTS assay to identify small molecule antagonists of the peroxisome proliferator-activated receptor delta (PPARd) signaling pathway (AID 743215; active = well fitted inhibition curve with a large enough effect in the signal ratio in the repeat runs, not every such curve was filed as active; the % refers to the signal ratio;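 also: cells stimulated with agonist L165041 at 300 nM final during compound exposure; series mostly up to about 62 µM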)
# Method in brief: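 Cells: HEK293H with a UAS-driven beta-lactamase reporter responsive to PPARd. Compounds were co-added with L165041 (300 nM, final) and incubated 17 h at 37 C before a 2 h room-temperature FRET substrate step and fluorescence reading.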
# [18] = target: Bile acid receptor (Homo sapiens) (UniProt Q96RI1); experiment: qHTS assay to identify small molecule antagonists of the farnesoid-X-receptor (FXR) signaling pathway (AID 743217; active = well fitted inhibition curve with a large enough effect in the signal ratio in the repeat runs, not every such curve was filed as active; the % refers to the signal ratio)
# Method in brief: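 Cells carrying a UAS-driven beta-lactamase reporter (GeneBLAzer FXR-UAS-bla HEK 293T) were plated and rested 5 h at 37 °C. Compounds in DMSO were added alongside chenodeoxycholic acid agonist at 50 uM final and left 16 h at 37 °C before FRET substrate readout.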
# [19] = target: Peroxisome proliferator-activated receptor gamma (Homo sapiens) (UniProt P37231); experiment: qHTS assay to identify small molecule agonists of the peroxisome proliferator-activated receptor gamma (PPARg) signaling pathway (AID 743094; active = well fitted activation curve with a large enough effect in the signal ratio in the repeat runs, not every such curve was filed as active; the % refers to the signal ratio)
# Chain of Peroxisome proliferator-activated receptor gamma (Homo sapiens) (P37231 whole entry, looked up): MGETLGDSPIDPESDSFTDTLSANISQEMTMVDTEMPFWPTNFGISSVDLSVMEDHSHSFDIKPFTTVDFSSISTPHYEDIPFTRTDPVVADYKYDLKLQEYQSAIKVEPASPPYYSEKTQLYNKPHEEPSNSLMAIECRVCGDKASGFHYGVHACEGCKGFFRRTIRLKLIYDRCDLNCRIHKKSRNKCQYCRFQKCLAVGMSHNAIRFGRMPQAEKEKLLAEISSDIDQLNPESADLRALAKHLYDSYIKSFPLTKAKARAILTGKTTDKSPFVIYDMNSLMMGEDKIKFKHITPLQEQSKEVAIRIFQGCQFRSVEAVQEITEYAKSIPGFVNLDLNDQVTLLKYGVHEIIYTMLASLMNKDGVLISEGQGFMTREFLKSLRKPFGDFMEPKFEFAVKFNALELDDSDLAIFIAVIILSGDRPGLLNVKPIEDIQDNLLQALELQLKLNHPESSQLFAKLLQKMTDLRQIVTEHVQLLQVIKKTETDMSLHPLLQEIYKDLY
# Method in brief: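 Cells from the PPARg UAS-bla HEK293H line are plated and incubated 5 h at 37C. Compounds in DMSO are pinned in and left 17 h at 37C. LiveBLAzer B/G substrate is then added for 1 h at room temperature before fluorescence is measured.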
structure (smiles),measurement,setting,value
CCCCN1CCCC1C(=O)Nc1c(C)cc(C)cc1C (centres undefined),Potency,[1],inactive
same,Potency,[2],inactive
same,Potency,[3],inactive
same,Potency,[4],inactive
same,Potency,[5],inactive
same,Potency,[6],inactive
same,Potency,[7],inactive
same,Potency,[8],inactive
same,Potency,[9],inactive
Cc1cc(=O)c2c(O)c3c(O)cc(=O)c4c3c3c(cc(O)c1c23)C(C)(C)C=4O,Potency,[1],inactive
same,Potency,[10],0.291 µM (active)
same,Potency,[11],1.84 µM (active)
same,Potency,[7],1.84 µM (active)
C[C@]1(Cn2ccnn2)[C@H](C(=O)O)N2C(=O)C[C@H]2S1(=O)=O,Potency,[1],inactive
same,Potency,[2],inactive
same,Potency,[3],inactive
same,Potency,[5],inactive
same,Potency,[12],inactive
same,Potency,[10],inactive
same,Potency,[13],inactive
same,Potency,[11],inactive
same,Potency,[14],inactive
same,Potency,[8],inactive
Cc1ccc2c(Br)cc(Br)c(O)c2n1,Potency,[15],13.3 µM (active)
same,Potency,[2],inactive
same,Potency,[3],23.7 µM (active)
same,Potency,[5],inactive
same,Potency,[6],inactive
same,Potency,[10],inactive
same,Potency,[16],inactive
same,Potency,[13],inactive
same,Potency,[7],inactive
same,Potency,[8],inactive
same,Potency,[9],inactive
C=C/C(C)=C/C/C=C(\C)CCC=C(C)C,Potency,[15],inactive
same,Potency,[2],inactive
same,Potency,[3],inactive
same,Potency,[4],54.5 µM (active)
same,Potency,[16],inactive
same,Potency,[13],inactive
same,Potency,[17],inactive
same,Potency,[18],inactive
same,Potency,[7],inactive
same,Potency,[9],inactive
CCCCCC[C@@H](O)C/C=C\CCCCCCCC(=O)O,Potency,[1],inactive
same,Potency,[2],inactive
same,Potency,[19],inactive
same,Potency,[16],43.6 µM (active)
same,Potency,[13],49 µM (active)
same,Potency,[17],inactive
same,Potency,[18],inactive
same,Potency,[9],inactive
O=C(O)c1cccc(-c2noc(-c3ccccc3F)n2)c1,Potency,[1],inactive
same,Potency,[2],inactive
same,Potency,[6],inactive
same,Potency,[12],inactive
same,Potency,[13],inactive
same,Potency,[7],11.9 µM (active)
same,Potency,[8],inactive
